POLI inh – qHTS for Inhibitors of Polymerase Iota. Pol iota fluorescent replication assay, 10 min. Potency, µM (highest dose often 115 µM), usual class: inhibitors. hit rate 1% among 390,000. AID 588590, 2011
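Fluorescent replication assay read twice, at 0 min and 10 min after adding 50 nM (final) substrate. Enzyme (10 nM) and compounds were first incubated 15 min at room temperature; enzyme-free buffer wells were negative controls.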
Pol beta inh – qHTS Assay for Inhibitors of DNA Polymerase Beta | Pol beta primer extension/strand displacement, fluorescence kinetic | Potency, µM (highest dose often 114 µM), usual class: inhibitors | hit rate 1.3% among 340,000 | P06746 | AID 485314, 2010
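Reaction started by 50 nM substrate onto compound-treated Pol beta (10 nM, 15 min preincubation, room temperature); plates read at 0 min and 10 min. Normalized concentration-effect data fitted by four-parameter Hill equation.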
GLS inhibitor – qHTS for Inhibitors of Glutaminase (GLS) | AID 624170, 2012 | Glutaminase kidney isoform, mitochondrial (Homo sapiens), O94925 | Potency, µM (top dose mostly 45.5 µM), most hits filed as inhibitors | GLS enzymatic activity, qHTS titration | hit rate 0.21% among 410,000
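Two-point fluorescence kinetic (t0, 30 min RT) for hKGA; glutamate detected via glutamate oxidase–HRP–Amplex Red. Substrate: 1 mM L-glutamine solution; buffer 45 mM KH2PO4, pH 8.2.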
Pol eta inh-1 – qHTS for Inhibitors of Polymerase Eta | recombinant Pol eta, fluorescent DNA replication assay | Potency, µM (highest dose often 114 µM), hits mostly inhibitors | hit rate 1.2% among 390,000
Target sequence (Q9Y253 whole entry, looked up): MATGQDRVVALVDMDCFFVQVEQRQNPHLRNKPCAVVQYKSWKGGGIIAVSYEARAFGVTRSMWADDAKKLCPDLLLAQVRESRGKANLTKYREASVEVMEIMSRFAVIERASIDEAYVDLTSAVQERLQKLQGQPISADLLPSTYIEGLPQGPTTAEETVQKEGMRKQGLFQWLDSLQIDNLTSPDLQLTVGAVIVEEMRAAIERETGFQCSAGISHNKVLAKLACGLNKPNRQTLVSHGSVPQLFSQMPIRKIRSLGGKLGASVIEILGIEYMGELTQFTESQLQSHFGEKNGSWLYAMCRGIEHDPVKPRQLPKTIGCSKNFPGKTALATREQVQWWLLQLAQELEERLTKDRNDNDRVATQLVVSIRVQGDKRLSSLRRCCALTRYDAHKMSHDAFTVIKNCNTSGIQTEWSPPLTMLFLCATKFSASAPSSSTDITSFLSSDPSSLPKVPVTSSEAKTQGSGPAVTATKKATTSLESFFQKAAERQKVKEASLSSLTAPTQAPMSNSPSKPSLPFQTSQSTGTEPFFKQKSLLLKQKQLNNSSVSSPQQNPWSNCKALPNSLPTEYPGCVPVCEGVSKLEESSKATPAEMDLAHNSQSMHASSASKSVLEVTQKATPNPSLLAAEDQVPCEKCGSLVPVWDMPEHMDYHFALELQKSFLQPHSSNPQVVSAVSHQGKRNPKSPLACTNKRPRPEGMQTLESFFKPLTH
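Pol eta at 10 nM preincubated with compounds 15 min at room temperature; reaction started with fluorescent substrate (50 nM final) and read kinetically at 0 and 10 min.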
APE1 inh – qHTS Assay for Inhibitors of the Human Apurinic/apyrimidinic Endonuclease 1 (APE1) | recombinant APE1, TAMRA/BHQ-2 abasic DNA cleavage fluorescence | Potency, µM (series often up to 65.8 µM), actives largely listed as inhibitors | hit rate 0.35% among 350,000 | AID 2517, 2012; note: nearly all actives have a fitted effect of over 55% in size
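Measures dequenching upon AP-site incision of a 5'-TAMRA/3'-BHQ-2 THF-containing duplex, 50 nM; human APE1 0.75 nM after 15 min room-temperature exposure to compound; kinetic three-point read at one-minute spacing.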
Pol kappa inh-1 – qHTS for Inhibitors of Polymerase Kappa; DNA polymerase kappa (Homo sapiens), Q9UBT6; purified Pol kappa, fluorescent DNA synthesis assay, 10 min; Potency, µM (doses to about 107 µM), most hits filed as inhibitors; hit rate 0.53% among 400,000; AID 588579, 2011
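Here, compound and 10 nM enzyme are combined for 15 min at room temperature; adding 50 nM substrate (final) starts DNA synthesis, tracked by fluorescence at 0 and 10 min against buffer-only wells.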
PGK validate – qHTS for inhibitors of Phosphogylcerate Kinase: Hit Validation Screen; shares compounds with Pol kappa inh-1; TbPGK coupled GAPDH assay, Kinase-Glo luminescence; Potency, µM (series often up to 57.5 µM), most hits filed as inhibitors; hit rate 79% among 500; note: nearly all actives have a fitted effect of over 65% in size
POLI cherry-pick – qHTS for Inhibitors of Polymerase Iota: Confirmatory Assay for Cherry-picked Compounds; Pol iota primer extension, TAMRA/BHQ fluorescence; AID 720496, 2013; shares compounds with Pol kappa inh-1; Potency, µM, most hits filed as inhibitors; hit rate 77% among 1,500
Pol kappa inh-2 – qHTS for Inhibitors of Polymerase Kappa: Confirmatory Assay for Cherry-picked Compounds | shares compounds with Pol eta inh-1 | purified Pol-kappa, fluorescent strand-displacement substrate | Potency, µM, usual class: inhibitors | hit rate 76% among 920
Pol eta inh-2 – qHTS for Inhibitors of Polymerase Eta: Confirmatory Assay for Cherry-picked Compounds; shares compounds with Pol eta inh-1; Pol eta primer extension, TAMRA/BHQ fluorescence, 10 min; Potency, µM, usual class: inhibitors; hit rate 64% among 2,600; AID 720502, 2013
Large screens that a line does not name were inactive (follow-up assays come after a bar, where shown). This is a sample that favours compounds with a hit; in the whole collection about 2.4% have one here. Calls come from the whole dose curve; as a rule, active = well fitted curve in the direction sought with a large enough effect; inconclusive = small, poorly fitted or top-dose-only effect, or another doubt; inactive = no such curve, though single readings can be large; an effect the other way counts as inactive or inconclusive.

CCOc1cccc(=O)c2c(C)n(CC(=O)c3ccccc3)c(C)c12	POLI inh inconclusive, Pol beta inh inconclusive, Pol kappa inh-1 inconclusive
Cc1nc(Nc2ncc(C(=O)Nc3c(C)cccc3Cl)s2)cc(N2CCN(CCO)CC2)n1	none (no result: Pol beta inh, Pol eta inh-1, APE1 inh)
CCOc1ccc(C(=O)CN2CCN(S(=O)(=O)c3ccc(F)cc3)CC2)cc1	none
Cc1cc(/C=C(\C#N)C(=O)NCc2ccco2)c(C)n1-c1ccc(C(=O)O)cc1	POLI inh 40µM, Pol beta inh inconclusive, GLS inhibitor inconclusive, Pol eta inh-1 20µM, Pol kappa inh-1 inconclusive | POLI cherry-pick 67 | Pol eta inh-2 27
Cc1c(C(=O)O)sc2nc(/C=C/c3ccccc3OC(F)F)[nH]c(=O)c12	POLI inh inconclusive, Pol beta inh 40µM, Pol eta inh-1 inconclusive, APE1 inh inconclusive | POLI cherry-pick 75 | Pol eta inh-2 inconclusive
O=c1[nH]c2c(s1)C(c1ccc(O)cc1)C1C3CCC(C3)C1S2 (stereo unspecified)	none
Cc1ccc(S(=O)(=O)c2c(N)n(/N=C/c3ccco3)c3nc4ccccc4nc23)cc1	none
FC(F)(F)C1=Nc2cccc3cccc(c23)N1	POLI inh 1.6µM, GLS inhibitor inconclusive, Pol eta inh-1 2.2µM, Pol kappa inh-1 6.3µM (no result: Pol beta inh) | POLI cherry-pick 17 | Pol kappa inh-2 7.5 | Pol eta inh-2 21
O=C1OC(c2ccc3c(c2)OCO3)=N/C1=C\c1ccc(C(=O)O)cc1	POLI inh inconclusive, Pol beta inh inconclusive, GLS inhibitor inconclusive, Pol eta inh-1 10µM, APE1 inh 4.2µM, Pol kappa inh-1 inconclusive | POLI cherry-pick inconclusive | Pol eta inh-2 8.5
Cc1cc(S(=O)(=O)C(CNC(=O)c2ccc(F)c(F)c2)c2cccs2)ccc1F (stereo unspecified)	none (no result: APE1 inh)
O=C(/C=C\c1ccco1)NC(=S)Nc1ccccc1O	POLI inh inconclusive, Pol beta inh 56µM, Pol eta inh-1 22µM, Pol kappa inh-1 inconclusive | Pol eta inh-2 inconclusive
COc1cc(C(c2c(C(=O)O)[nH]c3ccccc23)c2c(C(=O)O)[nH]c3ccccc23)ccc1OCc1ccccc1	Pol beta inh 44.7µM, GLS inhibitor inconclusive, Pol eta inh-1 50.1µM, Pol kappa inh-1 inconclusive | POLI cherry-pick inconclusive | Pol eta inh-2 inconclusive
CCC(=O)Nc1cc2[nH]c(=O)cc(C)c2cc1C	none
N#Cc1ccccc1N1CCN(C(=O)c2ccc(NC(=O)c3ccc(Br)o3)cc2)CC1	POLI inh 22.4µM, Pol eta inh-1 22.4µM, Pol kappa inh-1 70.8µM (no result: Pol beta inh) | POLI cherry-pick inconclusive | Pol kappa inh-2 inconclusive | Pol eta inh-2 75.7
COc1ccc(/C=C/C(=O)O)cc1S(=O)(=O)NCc1ccco1	POLI inh inconclusive, Pol beta inh inconclusive, Pol eta inh-1 56.2µM | Pol eta inh-2 67.5
CCc1ccc(C(O)(CC)C(CN2CCOCC2)c2ccccc2)cc1 (stereo unspecified)	none
O=C1/C(=C/c2cccs2)SC(=S)N1NS(=O)(=O)c1ccccc1	none
O=C(N/N=C/c1cc(Cl)cc([N+](=O)[O-])c1O)c1ccccc1NS(=O)(=O)c1cccs1	POLI inh inconclusive, Pol eta inh-1 inconclusive | Pol eta inh-2 inconclusive
Cc1cccc(N2CCN(C(=O)Cn3nc(C)n4cccc4c3=O)CC2C)c1 (stereo unspecified)	none
CC(C)(C)OC(=O)N1CCCC1C(=O)NC1COC2CC(n3ccc(=O)[nH]c3=O)OC12 (stereo unspecified)	none (no result: Pol beta inh, GLS inhibitor, Pol eta inh-1)
CCOC(=O)/C=C/C(=O)Nc1ccc(S(=O)(=O)Nc2nccs2)cc1	POLI inh 25.1µM, Pol eta inh-1 44.7µM | Pol eta inh-2 inconclusive
N#Cc1c(/N=C/c2ccc(-c3ccc(C(=O)O)c(Cl)c3)o2)sc2c1CCCC2	Pol eta inh-1 22.4µM (no result: Pol beta inh) | Pol eta inh-2 inconclusive
C/C(N)=C(/C#N)C(=O)CSc1nnc(Nc2c(C)cccc2C)s1	POLI inh inconclusive, Pol beta inh inconclusive, Pol eta inh-1 17.8µM, Pol kappa inh-1 79.4µM | POLI cherry-pick inconclusive | Pol eta inh-2 47.8
CC(C)=CC(=O)Nc1nnc(C)s1	none
CCOC(=O)N(O)c1ccc(C=Cc2ccccc2)cc1	POLI inh 25µM, Pol eta inh-1 13µM, Pol kappa inh-1 79µM (no result: Pol beta inh, APE1 inh) | PGK validate 9.2µM | POLI cherry-pick 75 | Pol kappa inh-2 17 | Pol eta inh-2 inconclusive
O=[N+]([O-])c1cc(/C=N/Nc2nc3ccccc3[nH]2)c(O)cc1O	POLI inh 44.7µM, Pol beta inh 20µM, Pol eta inh-1 4.47µM, Pol kappa inh-1 39.8µM | POLI cherry-pick inconclusive | Pol eta inh-2 inconclusive
Cc1cc(C(=O)NCc2ccc(C(=O)O)o2)c(C)o1	POLI inh 20µM, Pol beta inh 28.2µM, GLS inhibitor inconclusive, Pol eta inh-1 3.98µM, Pol kappa inh-1 31.6µM | PGK validate inconclusive | POLI cherry-pick 26.7 | Pol eta inh-2 6.75
c1coc(-c2nc3ccccc3nc2-c2ccco2)c1	POLI inh inconclusive, Pol beta inh 17.8µM, GLS inhibitor inconclusive, Pol eta inh-1 50.1µM, Pol kappa inh-1 inconclusive | Pol eta inh-2 inconclusive
COc1ccc(N(/N=C2\Sc3ccccc3C2=O)C(C)=O)cc1	none
CC(=O)N1N=C(c2cccc(O)c2)CC1c1cccs1 (stereo unspecified)	none
O=c1c(-c2ccc([N+](=O)[O-])cc2)coc2c(O)c(O)ccc12	POLI inh 8.9µM, Pol beta inh inconclusive, Pol eta inh-1 3.2µM, APE1 inh inconclusive, Pol kappa inh-1 7.1µM | PGK validate 2.6µM | Pol eta inh-2 8.5
